These results are taken from PubChem BioAssay (EPA / NIEHS).

Molecules are shown by their SMILES. Active and inactive are the calls of the source. Rule for the calls: active = hit-call score of the fitted dose curve at least 0.9, where 1 is the maximum; inactive = score below 0.9.

This experiment can be described thus: BSK_3C_Vis: BioMAP Diversity Plus: 3C Assay for Morphology Visualization (AID 2283025).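 Note: fitted both ways so gain or loss versus DMSO counts.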 The conditions noted are these: primary human endothelial cells (HUVEC). On the procedure:
BSK_3C is a cell-based, multiplexed-readout assay that uses umbilical vein endothelium, a human vascular primary cell, with measurements taken at 24 hours after chemical dosing in a 96-well plate.BSK_3C_Vis is an assay component measured in the BSK_3C assay. It measures NA related to cell morphology using light microscopy technology.Data from the assay component BSK_3C_Vis was analyzed into 1 assay endpoint. This assay endpoint, BSK_3C_Vis, was analyzed with bidirectional fitting relative to DMSO as the negative control and baseline of activity. Using a type of morphology reporter, gain or loss-of-signal activity can be used to understand changes in the background control. Furthermore, this assay endpoint can be referred to as a secondary readout, because this assay has produced multiple assay endpoints where this one serves a background control function. To generalize the intended target to other relatable targets, this assay endpoint is annotated to the cell morphology intended target family, where the subfamily is cell conformation.
The levels of cell surface (or secreted, indicated by the prefix "s") biomarker endpoints were measured by ELISA. Overt cytotoxicity to cells in confluent adherent cultures (all systems other than the BT system) was assessed by measuring total protein levels using sulforhodamine B (SRB) staining in parallel cultures at the time of biomarker measurements, indicated as SRB endpoints. For proliferation assays for adherent cell types, individual cell types are cultured at sub-confluence and relative cell numbers quantified by SRB staining at time points optimized for each system (48 h: 3C and CASM3C systems; 72 h: BT and HDF3CGF systems; 96 h: SAg system). SRB was performed by staining cells with 0.1% SRB after fixation with 10% TCA and reading wells at 560 nm.Viability and proliferation of PBMC (T cells) was quantified by Alamar Blue reduction for the SAg and BT systems. For PBMC viability (referred to as PBMC Cytotoxicity within the assay endpoint names), cells were plated (75,000/well in a 96-well plate) and then chemical samples added for 1 h before addition of activators, SEB and TSST-1 (20 ng/mL final concentration each). Cells were incubated for 90 h. Then, Alamar Blue (20 uL/well) (Invitrogen, Cat DAL1100) was added for 6 h, and the plates were read with a fluorescence microplate reader at 546/580 nm (excitation/emission). For PBMC proliferation, cells were plated and activated as above but incubated for only 16 h prior to addition of Alamar Blue. Plates were read after 6 h.
As to `O=C(O)c1ccc2c(c1)nc(C(=O)NC1CCN(C3CC3)CC1)n2Cc1cc(-c2ccc(Cl)s2)on1`, the result was inactive.

Consider `CCc1ccc(O)c(C(C)(C)C)c1`, for which the AC50 was 39.3 µM (active).

Take `CCCCCOC(C)=O`: the result was inactive.

Regarding `COCc1nnc(-c2ccc[n+]([O-])c2)n1-c1c(Cl)c(Cl)cc2[nH]c(=O)c(=O)[nH]c12`, the outcome was inactive.

Consider `NC(=O)N(O)[C@@H]1COc2cc(OCc3ccccc3)ccc21`, for which the outcome was inactive.

On to `O=S1(=O)CCCO1`, for which the result was inactive.

On to `OCc1ccccc1`, for which the outcome was inactive.

Take `CC(C)CC(C)O` (stereo not given): the outcome was inactive.

Turning to `CCCOc1ccc(S(=O)(=O)N2CCN(CC)CC2)cc1-c1nc2c(CC)n(Cc3ccccn3)nc2c(=O)[nH]1`, the outcome was inactive.

Take `c1ccc2c(c1)-c1cccc3c1c-2cc1ccccc13`: the outcome was inactive.

`Cn1cc[nH]c1=S`: the outcome was inactive.

For `CC(=O)c1ccccc1`, the result was inactive.

For the molecule `O=C(O)c1cccc(C(=O)O)c1`, the outcome was inactive.

Turning to `NNC(=O)c1ccncc1`, the outcome was inactive.

As to `CCCCCCCCCCCCCCO`, the concentration at half-maximal activity (AC50) is 37.5 µM (active).

For `NC(=O)N1c2ccccc2C=Cc2ccccc21`, the outcome was inactive.

Consider `OCc1c[nH]c2ccccc12`, for which the half-maximal activity concentration (AC50) is 37.5 µM (active).

With `C=CCc1cc(S(=O)(=O)c2ccc(O)c(CC=C)c2)ccc1O`, the AC50 is 37.5 µM (active).

On to `CCCCC(CC)C(=O)OCCOCCOCCOC(=O)C(CC)CCCC` (stereo not given), for which the outcome was inactive.

Regarding `O=c1[nH]cnc2c1ncn2[C@H]1CC[C@@H](CO)O1`, the result was inactive.

Regarding `CCCc1ccccc1`, the result was inactive.

On to `OC(Cn1cncn1)(Cn1cncn1)c1ccc(F)cc1F`, for which the outcome was inactive.

For `COS(C)(=O)=O`, the outcome was inactive.

For `CC[C@H](C)C(=O)O[C@H]1C[C@H](O)C=C2C=C[C@H](C)[C@H](CC[C@@H](O)C[C@@H](O)CC(=O)O)[C@H]21`, the result was inactive.

In the case of `OCCNCCO`, the result was inactive.

With `Cc1ccc(S(=O)(=O)NC(=O)NN2CCCCCC2)cc1`, the result was inactive.

As for `CCOC(N)=O`, the result was inactive.

On to `CCCCCCCCN(C)C`, for which the result was inactive.

Turning to `OC(CCl)CCl`, the outcome was inactive.

In the case of `COc1cc(C(C)C)c2c(c1)S(=O)(=O)N(COc1cc(=O)n3cccc(OCCN4CCCCC4)c3n1)C2=O`, the result was inactive.

`C[C@]12C=CC(=O)C=C1CC[C@H]1[C@@H]3C[C@@H](O)[C@](O)(C(=O)CO)[C@@]3(C)C[C@H](O)[C@@]12F`: the outcome was inactive.

As for `OC[C@H]1O[C@@H]2O[C@H]3[C@H](O)[C@@H](O)[C@@H](O[C@H]4[C@H](O)[C@@H](O)[C@@H](O[C@H]5[C@H](O)[C@@H](O)[C@@H](O[C@H]6[C@H](O)[C@@H](O)[C@@H](O[C@H]7[C@H](O)[C@@H](O)[C@@H](O[C@H]1[C@H](O)[C@H]2O)O[C@@H]7CO)O[C@@H]6CO)O[C@@H]5CO)O[C@@H]4CO)O[C@@H]3CO`, the outcome was inactive.

Consider `CCCCN1C(=O)[C@@H]([C@H](O)C2CCCCC2)NC(=O)C12CCN(Cc1ccc(Oc3ccc(C(=O)O)cc3)cc1)CC2`, for which the AC50 is 39 µM (active).

With `CCCCCCCC/C=C\CCCCCCCC(=O)OC[C@@H](O)[C@H]1OC[C@H](O)[C@H]1O`, the result was inactive.

Consider `CCn1nc(C)c2c1C(=O)NCC(c1ccc(O)cc1)=N2`, for which the result was inactive.

`CC(C)CCCCCCOC(=O)C1CCCCC1C(=O)OCCCCCCC(C)C` (stereo not given): the outcome was inactive.

In the case of `O=C(O)c1cccc(C[C@@H]2COc3ccc(OCc4nc5cc(F)ccc5s4)cc3[C@@H]2O)c1`, the result was inactive.

In the case of `CCCCCCCC1CCC(=O)O1` (stereo not given), the result was inactive.

Take `C[C@@H](Oc1ccc(CNC(=O)c2cccnc2Oc2ccc3c(c2)OCO3)c(F)c1)C(=O)O`: the outcome was inactive.

Regarding `O=C(O)[C@H](O)[C@@H](O)C(=O)O`, the result was inactive.

A word on the AC50: it is the concentration giving half of the maximal activity seen.
